From PubChem BioAssay (NCATS)
Results filed as inconclusive are left out. Calls of active or inactive are those of the source. Unless noted, calls follow the shape of the full dose curve.

How the values were obtained:
[1] = target: Lysosomal acid glucosylceramidase (Homo sapiens) (UniProt P04062); experiment: Glucocerebrosidase-p2 (AID 348; in the data active = potency below about 10 µM; also: potency is read from the fitted curve at half-maximal effect); conditions: purified GBA, blue fluorogenic substrate, 40 min
Sequence of Lysosomal acid glucosylceramidase (Homo sapiens) (P04062 whole entry, looked up): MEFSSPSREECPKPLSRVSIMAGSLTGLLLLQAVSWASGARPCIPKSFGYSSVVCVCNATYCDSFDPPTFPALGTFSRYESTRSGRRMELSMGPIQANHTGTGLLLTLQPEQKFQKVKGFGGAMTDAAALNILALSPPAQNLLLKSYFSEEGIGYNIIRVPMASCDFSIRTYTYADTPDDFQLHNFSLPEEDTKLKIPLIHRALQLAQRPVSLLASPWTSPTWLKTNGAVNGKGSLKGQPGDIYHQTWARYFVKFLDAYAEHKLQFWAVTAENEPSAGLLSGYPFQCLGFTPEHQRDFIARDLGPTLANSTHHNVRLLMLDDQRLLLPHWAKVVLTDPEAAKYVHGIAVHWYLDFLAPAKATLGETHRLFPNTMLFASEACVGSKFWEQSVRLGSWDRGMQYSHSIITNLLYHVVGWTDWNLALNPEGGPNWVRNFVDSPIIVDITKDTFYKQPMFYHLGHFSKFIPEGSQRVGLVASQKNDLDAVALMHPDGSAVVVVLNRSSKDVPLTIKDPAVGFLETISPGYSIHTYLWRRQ
Outline: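 Compounds titrated from 0.6 nM upwards against 0.2 nM enzyme in pH 5.9 citric acid/KH2PO4, taurocholate, tween-20; blue fluorogenic substrate 80 uM, 40 min room temperature, stopped and read Ex 365/Em 440 for AC50.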

[2] = AP1 Signaling Pathway (AID 357; active = well fitted curve in either direction with a large enough effect, not every such curve was filed as active;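 also: ME-180 reporter cells stimulated with EGF at its EC50 level; % is scaled to controls: 0 for no effect and ±100 for the full control effect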); conditions: ME-180 AP-1-bla reporter, EGF-induced, beta-lactamase ratio, 5 h; at 7.69 µM (top of the series) unless noted
Outline: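 Read-out was the 460nm/530nm emission ratio (excitation 405nm) after CCF4 loading for 2.5 hours at room temperature. Cells carried an AP-1-driven beta-lactamase reporter, were stimulated with EC50 EGF plus compound for 5 hours, and AC50 values came from titrations.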

[3] = target: Cytochrome P450 1A2 (Homo sapiens) (UniProt P05177); experiment: p450-cyp1a2 (AID 410); conditions: recombinant CYP1A2, luciferin-ME demethylation, luminescence; series mostly up to 57 µM; also: potency is read from the fitted curve at half-maximal effect;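 as to activity change, negative = inhibition: -100% = full effect of reference inhibitor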
Sequence of Cytochrome P450 1A2 (Homo sapiens) (P05177 whole entry, looked up): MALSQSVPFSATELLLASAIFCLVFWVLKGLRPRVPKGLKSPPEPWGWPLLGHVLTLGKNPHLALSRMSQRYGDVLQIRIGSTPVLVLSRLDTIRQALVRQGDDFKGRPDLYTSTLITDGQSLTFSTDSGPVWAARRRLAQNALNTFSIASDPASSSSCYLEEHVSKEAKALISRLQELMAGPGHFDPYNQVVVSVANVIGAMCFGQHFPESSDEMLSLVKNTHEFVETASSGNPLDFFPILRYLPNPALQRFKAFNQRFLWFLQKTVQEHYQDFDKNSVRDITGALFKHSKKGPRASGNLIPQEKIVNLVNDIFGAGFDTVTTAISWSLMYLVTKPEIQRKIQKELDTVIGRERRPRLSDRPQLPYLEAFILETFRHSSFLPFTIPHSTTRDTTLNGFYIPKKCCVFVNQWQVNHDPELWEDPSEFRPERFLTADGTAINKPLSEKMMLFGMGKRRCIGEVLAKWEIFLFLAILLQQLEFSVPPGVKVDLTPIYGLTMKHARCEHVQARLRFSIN
Outline: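 Luminescent readout of luciferin formed from Luciferin-ME by human CYP1A2; data normalized against complete inhibition by 57 uM furafylline. Enzyme 20nM, substrate 100uM at Km, 100mM KPO4 buffer, 60 min reaction at room temperature.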

[4] = Stat Signaling Pathway (AID 446; active = well fitted curve in either direction with a large enough effect, not every such curve was filed as active;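 also: ME-180 cervical cancer cells given 40 pM IL-6 alongside compound; SIE-controlled beta-lactamase reporter measured as 460/530 nm FRET emission ratio; % is scaled to controls: 0 for no effect and ±100 for the full control effect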); conditions: ME-180 SIE beta-lactamase reporter, IL-6 stimulated, 5 h; at 7.69 µM (top of the series) unless noted
Outline: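 ME-180 SIE-bla cells; overnight plating; cpd + IL-6 40 pM, 5 h, 37 C; LiveBLAzer 2.5 h RT; 460/530 nm emission ratio. Normalized to 300 pM IL-6 and 125 nM JAK inhibitor controls.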

[5] = target: Glucocorticoid receptor (Homo sapiens) (UniProt P04150); experiment: GR-EFC Redistribution (AID 451); conditions: CHO-K1 GR-EFC translocation, beta-gal luminescence, 2 h; also: potency is read from the fitted curve at half-maximal effect
Sequence of Glucocorticoid receptor (Homo sapiens) (P04150 whole entry, looked up, the tested form may be a part): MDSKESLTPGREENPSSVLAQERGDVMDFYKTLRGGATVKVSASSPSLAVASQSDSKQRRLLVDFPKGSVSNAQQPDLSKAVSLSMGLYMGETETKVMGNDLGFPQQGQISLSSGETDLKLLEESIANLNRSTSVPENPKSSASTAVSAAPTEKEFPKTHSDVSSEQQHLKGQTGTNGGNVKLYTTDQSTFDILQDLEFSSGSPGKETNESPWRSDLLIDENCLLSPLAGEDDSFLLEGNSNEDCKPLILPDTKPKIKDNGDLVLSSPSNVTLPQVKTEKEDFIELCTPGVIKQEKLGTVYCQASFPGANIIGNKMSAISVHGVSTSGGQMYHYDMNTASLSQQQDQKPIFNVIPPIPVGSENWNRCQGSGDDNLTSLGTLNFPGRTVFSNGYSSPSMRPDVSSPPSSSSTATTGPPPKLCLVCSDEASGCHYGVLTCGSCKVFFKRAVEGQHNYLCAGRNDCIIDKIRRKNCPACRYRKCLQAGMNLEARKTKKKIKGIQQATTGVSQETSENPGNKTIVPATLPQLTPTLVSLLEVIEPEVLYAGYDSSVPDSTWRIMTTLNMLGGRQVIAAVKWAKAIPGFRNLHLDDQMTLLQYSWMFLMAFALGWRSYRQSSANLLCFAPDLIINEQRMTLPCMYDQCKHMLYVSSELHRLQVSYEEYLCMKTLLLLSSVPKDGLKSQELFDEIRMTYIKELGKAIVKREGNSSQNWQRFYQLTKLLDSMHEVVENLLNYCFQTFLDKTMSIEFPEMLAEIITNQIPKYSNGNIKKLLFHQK
Outline: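 CHO-K1 cells expressing nuclear EA and GR-ED fragments of b-gal; compounds titrated up to 46 uM final, 2 h at 37 C. GR nuclear translocation read as complemented b-gal luminescence after 1 h RT detection.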

[6] = target: Mitogen-activated protein kinase 10 (Mus musculus) (UniProt Q61831); experiment: JNK3 AlphaScreen Assay (AID 530; active = well fitted curve in either direction with a large enough effect, not every such curve was filed as active;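 also: kinase came from lysate of stimulated human HepG2 cells; signal reports phosphorylation of biotinylated GST-cJun 1-79 at Ser73 with 10 µM ATP; % is scaled to controls: 0 for no effect and ±100 for the full control effect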); conditions: JNK3 lysate, c-Jun phosphorylation; series mostly up to 57.1 µM
Outline: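 Pre-activated (IL-1β/TNFα) JNK3 in HepG2 lysates phosphorylates biotin-GST-cJun(1-79), 10 uM ATP; anti-phospho-cJun(Ser73) AlphaScreen read at room temperature, pH 7.6 Tris buffer. Compounds pre-incubated 15 min as titrations.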

[7] = target: Cytochrome P450 3A4 (Homo sapiens) (UniProt P08684); experiment: qHTS Assay for Activators of Cytochrome P450 3A4 (AID 885; active = well fitted curve in the direction sought with a large enough effect; an effect the other way counts as inactive or inconclusive; also: nearly all actives have a fitted effect of over 65% in size); conditions: recombinant CYP3A4, Luciferin-PPXE luminescence, 60 min; series mostly up to 57.1 µM
Sequence of Cytochrome P450 3A4 (Homo sapiens) (P08684 whole entry, looked up): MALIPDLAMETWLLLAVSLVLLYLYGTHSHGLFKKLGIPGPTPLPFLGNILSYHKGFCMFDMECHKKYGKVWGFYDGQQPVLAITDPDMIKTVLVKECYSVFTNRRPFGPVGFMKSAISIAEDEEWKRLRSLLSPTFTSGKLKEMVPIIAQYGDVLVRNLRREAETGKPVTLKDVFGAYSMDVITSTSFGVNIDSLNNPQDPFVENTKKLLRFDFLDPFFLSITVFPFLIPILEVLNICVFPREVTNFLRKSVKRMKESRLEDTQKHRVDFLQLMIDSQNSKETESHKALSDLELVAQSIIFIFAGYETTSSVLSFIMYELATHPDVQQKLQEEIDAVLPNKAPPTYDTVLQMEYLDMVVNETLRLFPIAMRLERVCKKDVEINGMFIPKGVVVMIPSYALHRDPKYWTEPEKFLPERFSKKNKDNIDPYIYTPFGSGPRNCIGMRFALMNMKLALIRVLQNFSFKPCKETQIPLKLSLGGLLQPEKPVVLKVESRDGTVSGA
Outline: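 20nM CYP3A4 + 25uM Luciferin-PPXE (=KM), 200mM KPO4; cpd 10 min RT; NADPH regen, 60 min RT; stop w/ detection buffer, 20 min; luminescence. Normalized to 57 uM ketoconazole.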

[8] = qHTS Assay for Identification of Small Molecule Agonists for Hypoxia Response Element Signaling Pathway (AID 914; active = well fitted activation curve with a large enough effect in the signal ratio, with a control signal flat, not every such curve was filed as active; the % refers to the signal ratio; also: potency is read from the fitted curve at half-maximal effect; as to activation: % of control where 0% means no effect); conditions: ME-180 (cervical carcinoma) HRE-bla reporter, beta-lactamase ratio, CoCl2, 17 h; activation: stronger effect = higher value
Outline: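 HRE-bla ME-180 cells, overnight plating in Opti-MEM with 0.5% dialyzed FBS; cpd titration + EC50 CoCl2, 17 h, 37 degrees Celsius; CCF4 2.5 h RT; 460/530 nm ratio; AC50.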

[9] = qHTS Assay for Lipid Storage Modulators (AID 1519); conditions: Drosophila S3 cells, BODIPY lipid droplet/cell ratio, laser cytometry, cells loaded with oleic acid; for activity change, negative = inhibition: at 57.5 µM (top of the series)
Outline: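 Cells seeded at 5,000 per well were treated with compounds over a concentration series and loaded with oleic acid (400 uM, as added). Lipid droplet fluorescence (488 nm excitation, 500-530 nm channel) was read by laser-scanning cytometry and normalized to 20 uM Triacsin C.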

[10] = Primary qHTS for small molecule stabilizers of the endoplasmic reticulum resident proteome: Secreted ER Calcium Modulated Protein (SERCaMP) assay (AID 1508630; active = well fitted curve in the direction sought with a large enough effect; an effect the other way counts as inactive or inconclusive; also: % is scaled to controls: 0 for no effect and ±100 for the full control effect); conditions: SH-SY5Y GLuc-SERCaMP (Gaussia luciferase released on ER calcium loss) secretion, thapsigargin, luminescence; series mostly up to 38.4 µM
Outline: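 GLuc-SERCaMP-expressing SH-SY5Y cells, pretreated 16 h with compound, are challenged with thapsigargin to empty ER calcium stores; after 4 h, coelenterazine is added directly to the medium and luminescence is imaged.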

[11] = target: 3',5'-cyclic-AMP phosphodiesterase 4B (Homo sapiens) (UniProt Q07343); experiment: qHTS Assay for Inhibitors of PDE-IV (AID 607; active = well fitted activation curve with a large enough effect in the main read-out, with a control signal flat, not every such curve was filed as active; also: potency is read from the fitted curve at half-maximal effect); conditions: HEK293 ACTOne CNG channel cells, membrane potential fluorescence; series mostly up to 22.9 µM
Sequence of 3',5'-cyclic-AMP phosphodiesterase 4B (Homo sapiens) (Q07343 whole entry, looked up): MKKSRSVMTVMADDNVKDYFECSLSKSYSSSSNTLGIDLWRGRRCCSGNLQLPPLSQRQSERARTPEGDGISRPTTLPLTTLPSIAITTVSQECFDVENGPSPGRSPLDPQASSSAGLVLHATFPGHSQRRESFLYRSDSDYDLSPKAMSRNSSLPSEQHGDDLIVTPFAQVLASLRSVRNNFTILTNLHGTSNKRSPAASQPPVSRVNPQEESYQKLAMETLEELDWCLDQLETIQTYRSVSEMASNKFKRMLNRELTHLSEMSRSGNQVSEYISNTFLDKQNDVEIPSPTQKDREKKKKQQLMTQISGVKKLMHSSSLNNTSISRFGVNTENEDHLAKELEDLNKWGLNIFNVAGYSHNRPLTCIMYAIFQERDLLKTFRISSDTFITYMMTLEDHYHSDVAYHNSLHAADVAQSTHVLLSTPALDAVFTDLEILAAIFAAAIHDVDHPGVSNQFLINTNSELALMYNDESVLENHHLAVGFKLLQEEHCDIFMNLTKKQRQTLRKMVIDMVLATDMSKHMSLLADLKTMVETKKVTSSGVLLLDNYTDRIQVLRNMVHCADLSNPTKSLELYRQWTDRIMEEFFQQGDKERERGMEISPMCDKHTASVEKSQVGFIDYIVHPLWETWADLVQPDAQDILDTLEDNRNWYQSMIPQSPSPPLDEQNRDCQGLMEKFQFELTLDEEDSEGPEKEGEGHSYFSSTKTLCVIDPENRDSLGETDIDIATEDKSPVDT
Outline: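 ACTOne HEK293 cells carry a modified cAMP-gated CNG channel and express endogenous PDE4; plated 1000 cells/well, compounds up to 22.9 uM final. Membrane-potential dye fluorescence (ex 535/em 590) was read; parental cells received 10 uM forskolin + 100 uM RO 20-1724.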

[12] = target: Cytochrome P450 2C19 (Homo sapiens) (UniProt P33261); experiment: qHTS Assay for Inhibitors and Substrates of Cytochrome P450 2C19 (AID 899; active = well fitted curve in the direction sought with a large enough effect; an effect the other way counts as inactive or inconclusive; also: nearly all actives have a fitted effect of over 60% in size; also: potency is read from the fitted curve at half-maximal effect); conditions: recombinant CYP2C19, luciferin-H EGE luminescence; series mostly up to 57.1 µM
Sequence of Cytochrome P450 2C19 (Homo sapiens) (P33261 whole entry, looked up): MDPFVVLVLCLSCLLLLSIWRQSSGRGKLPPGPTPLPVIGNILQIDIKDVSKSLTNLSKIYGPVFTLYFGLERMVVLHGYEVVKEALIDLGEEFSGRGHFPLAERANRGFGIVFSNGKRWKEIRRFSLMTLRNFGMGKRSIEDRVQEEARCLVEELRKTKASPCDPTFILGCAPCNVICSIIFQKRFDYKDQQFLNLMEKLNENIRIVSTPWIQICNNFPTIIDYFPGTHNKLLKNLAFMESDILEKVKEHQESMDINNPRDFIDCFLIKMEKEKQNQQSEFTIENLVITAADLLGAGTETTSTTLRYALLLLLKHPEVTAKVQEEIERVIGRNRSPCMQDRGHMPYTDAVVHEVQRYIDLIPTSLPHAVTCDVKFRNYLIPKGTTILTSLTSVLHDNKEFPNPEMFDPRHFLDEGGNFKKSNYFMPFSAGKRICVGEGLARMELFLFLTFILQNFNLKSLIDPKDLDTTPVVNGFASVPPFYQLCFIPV
Outline: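 Signal comes from luciferase acting on luciferin released by CYP2C19-mediated hydroxylation of Luciferin-H EGE, 10uM (KM). Assay mix: 5nM enzyme, 50mM KPO4; 60 min at 37C with NADPH regeneration. Data normalized against 57uM ketoconazole.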

[13] = target: Cytochrome P450 2D6 (Homo sapiens) (UniProt P10635); experiment: qHTS Assay for Inhibitors and Substrates of Cytochrome P450 2D6 (AID 891; active = well fitted curve in the direction sought with a large enough effect; an effect the other way counts as inactive or inconclusive; also: potency is read from the fitted curve at half-maximal effect; nearly all actives have a fitted effect of over 60% in size); conditions: recombinant CYP2D6, luciferin-ME EGE luminescence; series mostly up to 57.1 µM
Sequence of Cytochrome P450 2D6 (Homo sapiens) (P10635 whole entry, looked up): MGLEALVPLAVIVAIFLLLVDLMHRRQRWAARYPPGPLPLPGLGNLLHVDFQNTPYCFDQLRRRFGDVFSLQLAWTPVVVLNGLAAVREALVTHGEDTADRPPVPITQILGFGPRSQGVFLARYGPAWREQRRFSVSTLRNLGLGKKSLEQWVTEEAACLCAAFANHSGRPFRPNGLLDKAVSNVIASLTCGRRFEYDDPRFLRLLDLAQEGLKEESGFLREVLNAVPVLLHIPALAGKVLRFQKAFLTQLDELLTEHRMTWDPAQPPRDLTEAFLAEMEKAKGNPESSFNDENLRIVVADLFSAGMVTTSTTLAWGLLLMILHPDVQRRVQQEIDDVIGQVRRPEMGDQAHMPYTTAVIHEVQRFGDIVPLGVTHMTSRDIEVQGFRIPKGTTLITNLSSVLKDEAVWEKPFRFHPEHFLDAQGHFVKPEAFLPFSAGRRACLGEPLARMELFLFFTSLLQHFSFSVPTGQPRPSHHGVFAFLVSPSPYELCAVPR
Outline: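 Human CYP2D6 (5 nM) with 30 uM Luciferin-ME EGE (at Km) in 100 mM KPO4, compound preincubated 10 min, then NADPH regeneration system for 60 min at room temperature. Luciferin read by luminescence; normalized to 1.43 uM quinidine.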

[14] = target: Glucocorticoid receptor (Homo sapiens) (UniProt P04150); experiment: GR-GFP Redistribution (AID 450;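 active = compounds whose dose series gives a full or clear partial fitted curve of increased nuclear translocation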; also: potency is read from the fitted curve at half-maximal effect); conditions: U2OS GR-GFP nuclear translocation, laser cytometry, 2 h
[15] = target: Cytochrome P450 2C9 (Homo sapiens) (UniProt P11712); experiment: qHTS Assay for Inhibitors and Substrates of Cytochrome P450 2C9 (AID 883; active = well fitted curve in the direction sought with a large enough effect; an effect the other way counts as inactive or inconclusive; also: potency is read from the fitted curve at half-maximal effect; nearly all actives have a fitted effect of over 60% in size); conditions: recombinant CYP2C9, luciferin-H luminescence, 60 min; series mostly up to 57.1 µM
Sequence of Cytochrome P450 2C9 (Homo sapiens) (P11712 whole entry, looked up): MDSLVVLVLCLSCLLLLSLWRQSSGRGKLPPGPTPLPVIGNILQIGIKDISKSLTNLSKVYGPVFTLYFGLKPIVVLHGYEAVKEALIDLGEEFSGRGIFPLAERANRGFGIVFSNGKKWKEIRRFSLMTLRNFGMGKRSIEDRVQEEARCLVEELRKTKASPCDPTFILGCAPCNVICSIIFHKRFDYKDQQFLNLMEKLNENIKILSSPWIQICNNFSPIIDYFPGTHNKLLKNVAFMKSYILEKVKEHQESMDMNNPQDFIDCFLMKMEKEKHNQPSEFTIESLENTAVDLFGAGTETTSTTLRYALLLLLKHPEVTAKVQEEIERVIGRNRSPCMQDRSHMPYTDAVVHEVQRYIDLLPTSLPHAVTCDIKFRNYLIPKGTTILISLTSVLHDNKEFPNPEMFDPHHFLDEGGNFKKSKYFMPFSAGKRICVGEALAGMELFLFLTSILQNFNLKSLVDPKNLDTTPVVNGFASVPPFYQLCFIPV
Outline: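 Signal: luciferase luminescence reporting luciferin produced by CYP2C9. Conditions: 10nM enzyme, Luciferin-H 100uM at KM, 25mM KPO4, 37C, 60 min NADPH-driven reaction. Reference: 57uM sulphaphenazole as 100% inhibition.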

[16] = measured here: cell count channel max response
[17] = measured here: lipid channel max response

SMILES | Potency [1] | activity change, negative = inhibition [2] | Potency [3] | activity, negative = inhibition [4] | Potency [5] | Potency [6] | Potency [7] | activation [8] | activity change, negative = inhibition [9] | max response [9, 16] [%] | max response [9, 17] [%] | outcome [10] | Potency [11] | Potency [12] | Potency [13] | Potency [14] | Potency [8] | Potency [15]
CC(C)CN1CCCC2(CCN(C(=O)c3cc(C(F)(F)F)cc(C(F)(F)F)c3)CC2)C1 | > 11.4 µM (inactive) | -4.78% (inactive) | 12.6 µM (active) | -8.44% (inactive) | > 46 µM (inactive) | inactive | inactive | -20.4% (inactive) | 2.29% (inactive) | 11.6 | 17.9 | inactive |  |  |  |  |  | 
O=C(c1cc(C(F)(F)F)cc(C(F)(F)F)c1)N1CCC2(CCN(Cc3ccccc3)CC2)CC1 | > 11.4 µM (inactive) | 9.59% (inactive) | inactive | -1.85% (inactive) | > 46 µM (inactive) | inactive |  | 4.02% (inactive) | 2.31% (inactive) | 18.5 | 24.9 | inactive | inactive |  |  |  |  | 
N#Cc1cccc(NC(=O)N2CC3(CCN(C(=O)c4cc(C(F)(F)F)cc(C(F)(F)F)c4)CC3)C2)c1 | > 11.4 µM (inactive) | -13.9% (inactive) | 12.6 µM (active) | -7.2% (inactive) | > 46 µM (inactive) | inactive | inactive |  | -0.946% (inactive) | 14 | 14.4 | inactive | inactive | 0.631 µM (active) |  |  |  | 
O=C(c1cccc(F)c1)N1CCC2(CC1)CN(Cc1ccccc1)C2 | > 11.4 µM (inactive) | 0.919% (inactive) | inactive | 0.079% (inactive) | > 46 µM (inactive) | inactive |  |  | -1.4% (inactive) | -5.75 | -4.23 | inactive | inactive |  | 5.01 µM (active) |  |  | 
N#Cc1ccc(CN2CCC3(CC2)CCN(C(=O)c2ccncc2)CC3)cc1 | > 11.4 µM (inactive) | 1.51% (inactive) | inactive | -3.87% (inactive) | > 46 µM (inactive) | inactive | inactive |  | 1.92% (inactive) | 15.7 | 18.7 | inactive | inactive |  | 6.31 µM (active) |  |  | 
O=C(c1csnn1)N1CCC2(CCCN(Cc3ccccc3)C2)CC1 | > 11.4 µM (inactive) | 9.34% (inactive) | inactive | -5.61% (inactive) | > 46 µM (inactive) | inactive |  |  | 3.37% (inactive) | 10.8 | 18 | inactive | inactive |  | 1.26 µM (active) |  |  | 
O=C(c1ccncc1)N1CCC2(CCN(Cc3ccccc3)CC2)CC1 | > 11.4 µM (inactive) | 3.68% (inactive) | inactive | -6.01% (inactive) | > 46 µM (inactive) | inactive | inactive |  | 3.67% (inactive) | 13.9 | 18.6 | inactive | inactive | inactive |  |  |  | 
COCC(=O)N1CCC[C@@]2(CCN(C(c3ccccc3)c3ccccc3)C2)C1 | > 11.4 µM (inactive) | 0.34% (inactive) | 12.6 µM (active) | -0.903% (inactive) | > 46 µM (inactive) | inactive | inactive |  | -13.8% (inactive) | -8.5 | -21.2 | inactive | inactive |  | 6.31 µM (active) |  |  | 
COCC(=O)N1CCC2(CCCN(c3ccncc3)C2)CC1 | > 11.4 µM (inactive) | 3.93% (inactive) | inactive | -8.03% (inactive) | > 46 µM (inactive) | inactive | inactive |  | 3.88% (inactive) | -7.49 | 0.42 | inactive | inactive |  |  |  |  | 
CC(C)CN1CCC2(CC1)CCN(C(=O)c1cccc(F)c1)CC2 | > 11.4 µM (inactive) | -11.3% (inactive) | inactive | 0.382% (inactive) | > 46 µM (inactive) | inactive |  |  | 0.839% (inactive) | 1.53 | 2.51 | inactive | inactive |  | 5.01 µM (active) |  |  | 
CN(C)c1ncc2nc(-c3ccc(F)cc3)c(=O)n(C3CC3)c2n1 | > 11.4 µM (inactive) | 18.2% (inactive) | 1.58 µM (active) |  | > 46 µM (inactive) | inactive |  |  | 2.01% (inactive) | 10.2 | 13.7 | inactive | 2 µM (active) |  |  | > 9.22 µM (inactive) | 2.51 µM (active) | 
CN1CCCC2(CCN(C(=O)c3cc(C(F)(F)F)cc(C(F)(F)F)c3)CC2)C1 | > 11.4 µM (inactive) | 5.94% (inactive) | inactive | 4.14% (inactive) | > 46 µM (inactive) | inactive | inactive |  | 3.25% (inactive) | 17.7 | 23.1 | inactive | inactive |  |  |  |  | 
COc1ccccc1CN1CC2(CCN(C(=O)c3ccncc3)CC2)C1 | > 11.4 µM (inactive) | -0.483% (inactive) | inactive | -1.82% (inactive) | > 46 µM (inactive) | inactive | inactive |  | -2.12% (inactive) | -19.5 | -17.3 | inactive | inactive |  | 0.794 µM (active) |  |  | 
O=C(c1cccc(F)c1)N1CCC2(CC1)CN(c1ccncc1)C2 | > 11.4 µM (inactive) | -2.31% (inactive) | inactive | 1.58% (inactive) | > 46 µM (inactive) |  |  |  | -4.55% (inactive) | -24.1 | -26.4 | inactive | inactive | 3.16 µM (active) |  |  |  | 5.01 µM (active)
